Compound activity (PubChem BioAssay)
A selection: hits, their analogues and other compounds. The true share with any hit is near 3.8%.
Shn3 3UTR inh – reduction of Shn3 3'UTR firefly luciferase signal, primary screen, Schnurri-3 inhibitor project, cell-based, Clone20 osteoblasts, set 2; inhibition, % at 12.5 µM; 360,000 tested, 0.52% active; AID 588674, 2011; Clone20 osteoblast Shn3 3'UTR firefly luciferase, 24 h;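 active means mean inhibition of at least 75% with every replicate also reaching 75%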
Gli-Sufu block – Gli-Sufu pathway antagonists, primary screen, luciferase luminescence, Sufu-KO-LIGHT cells, uHTS; Sufu-KO-LIGHT fibroblasts, Gli luciferase reporter luminescence; inhibition, % at 5 µM; AID 588413, 2011; 340,000 tested, 0.74% active;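 active means inhibition above about 55%, limit read from the data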
Jurkat NFkB inh – inhibitors of induced NF-kB luciferase reporter, primary screen, TCR NF-kB activation inhibitor project, cell-based, luminescence, uHTS | inhibition, % at 4 µM | 330,000 tested, 0.53% active | Jurkat, PMA/ionomycin-induced NF-kB luciferase reporter; in the data active means inhibition above about 50%
Mdm2 MdmX PPI – inhibitors of human Mdm2-MdmX association, primary screen, cell-based, luminescence, split luciferase, SaOS-2, uHTS. SaOS-2 split-luciferase Mdm2/MdmX complementation. inhibition, % at 8 µM. 330,000 tested, 3% active. Protein Mdm4 (Homo sapiens) + E3 ubiquitin-protein ligase Mdm2 (Homo sapiens), …;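 active means inhibition of at least 50% at 8 µM in the primary screen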
697 NFkB inh – inhibitors of PMA/ionomycin-induced NF-kB reporter, 697 cells, primary screen, B-cell NF-kB inhibitor project, cell-based, luminescence, uHTS; inhibition, % at 4 µM; 697 B-cell NF-kB luciferase reporter, 16 h; 330,000 tested, 0.33% active; in the data active means inhibition above about 35%
Mdm2-MdmX conf – Mdm2-MdmX complex disruptors, retested hits, confirmation, luminescence, single concentration. shares compounds with Mdm2 MdmX PPI. 10,000 tested, 55% active. inhibition, % at 8 µM. AID 489028, 2010. Mdm2-MdmX binding, luminescent assay; in the data active means inhibition above about 40%
Full FLuc ctr – full-length luciferase signal inhibition, confirmation, counter-screen for Mdm2/MdmX interaction inhibitor project, cell-based, single concentration, SaOS-2 | shares compounds with Mdm2 MdmX PPI | SaOS-2 full-length luciferase counterscreen, luminescence | inhibition, % at 8 µM | 6,200 tested, 77% active | AID 504607, 2011;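 active means mean inhibition at 8 µM reaching about 37%, which flags the compound as non-specific, limit read from the data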;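 further: p53-null SaOS-2 cells with luciferase driven by a doxycycline-inducible promoter; compound on cells about two nights before reading with doxycycline added after day one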
Each line names hits and unclear results; the compound was inactive in the other large screens (follow-up assays come after a bar, where shown).

CCN(CC)S(=O)(=O)c1cccc(NC(=O)CN2C(=O)c3ccc([N+](=O)[O-])cc3C2=O)c1	none
COC(=O)[C@@H]1C[C@@H]2CC[C@@H](O)C[C@@H]2N1Cc1ccccc1OS(=O)(=O)c1ccc(C)cc1	none
CCN(Cc1ccccc1)c1ccc(N=Nc2nn(C)c(C)c2[N+](=O)[O-])cc1	none
Cn1cc([N+](=O)[O-])c(C(=O)Nc2nc(-c3ccc(Cl)cc3)cs2)n1	Mdm2 MdmX PPI 94 | Mdm2-MdmX conf 90 | Full FLuc ctr 44
Cc1cc(C)c(Cn2c(=O)n(CCCC(=O)NCc3ccco3)c(=O)c3sccc32)c(C)c1	Mdm2 MdmX PPI 51 | Mdm2-MdmX conf 40 | Full FLuc ctr 80
COc1ccc(Cl)cc1CC1(C)C(=O)Nc2c(Cl)cccc21 (stereo not given)	none (no result: Gli-Sufu block, Jurkat NFkB inh, Mdm2 MdmX PPI, 697 NFkB inh)
Cc1cc(N2CCN(C)CC2)nc2ccc(NC(=O)c3ccc4c(c3)OCO4)cc12	Mdm2 MdmX PPI 55 | Mdm2-MdmX conf inactive
CSc1nc(C2CC2)cc(-c2cccs2)c1C#N	Mdm2 MdmX PPI 87.6 | Mdm2-MdmX conf 78.8 | Full FLuc ctr 79.3
COc1cc(C#Cc2c(-c3cncn3C)n(C)c3ccc(-c4ccc5[nH]ccc5c4)cc23)cc(OC)c1	none
CCOC(=O)c1sc(N(Cc2ccccc2)C(=O)CCl)nc1C	Mdm2 MdmX PPI 65 | Mdm2-MdmX conf inactive
Cn1c(-c2ccccc2)c(C(=O)CCl)c2ccccc21	none (no result: Jurkat NFkB inh, Mdm2 MdmX PPI, 697 NFkB inh)
COc1ccc(NC(=O)CN2C(=O)NC3(CCCc4ccccc43)C2=O)c(OC)c1 (stereo not given)	none
COc1cc(S(=O)(=O)Nc2cccc3cn[nH]c23)c(OC)cc1Cl	none
COc1ccc2oc(C(=O)OCC(=O)NC(C)c3ccccc3)c(C)c2c1 (stereo not given)	none
COc1ccc(-c2c/c(=N\c3nc(-c4ccccc4)c(C)s3)c3ccccc3o2)cc1O	Mdm2 MdmX PPI 84 | Mdm2-MdmX conf 57 | Full FLuc ctr 95
CC(=O)Nc1ccc(OS(=O)(=O)c2ccc([N+](=O)[O-])cc2)cc1	none
CC(=O)C(C)n1c(CN(C)Cc2ccccc2)nc2c1c(=O)n(C)c(=O)n2C (stereo not given)	none
COc1cccc(/C=N/Nc2nc3ccccc3[nH]2)c1OC	none
Cc1ccc(-c2nnc(SCC(=O)N/N=C/c3ccc(C)s3)n2-c2ccc(C)cc2)cc1	none
C/C(=N/NC(=O)c1ccc(Br)o1)c1cccc(NC(=O)c2ccc(C)o2)c1	none
O=C(NCc1ccc(F)cc1)c1c2c(nc3ccccc13)CCN(Cc1ccccc1)C2	none
Cc1ccc(S(=O)(=O)c2nc(-c3ccccc3Cl)oc2N(C)C)cc1	Mdm2 MdmX PPI 56 | Mdm2-MdmX conf 72 | Full FLuc ctr 73
Cc1ccc(S(=O)(=O)N2CCC(C(=O)NNC(=O)c3ccccc3O)CC2)cc1C	Mdm2 MdmX PPI 53 | Mdm2-MdmX conf 50 | Full FLuc ctr 46
Cn1cnc([N+](=O)[O-])c1S(=O)(=O)c1cccc(Cl)c1	Mdm2 MdmX PPI 68.3 | Mdm2-MdmX conf inactive | Full FLuc ctr inactive
CCC1CCc2c(c3ccccc3[nH]c2=O)O1 (stereo not given)	none
CCCn1c2ccccc2c2nnc(SC(CC)C(=O)Nc3sc4c(c3C#N)CCCC4)nc21 (stereo not given)	Mdm2 MdmX PPI 53.9 | Mdm2-MdmX conf inactive
CSC1=NC(C)(C)C=C(/C=C/c2ccc(Cl)cc2)N1	Mdm2 MdmX PPI 54 | Mdm2-MdmX conf inactive
COc1ccc(OC)c(NC(=O)Nc2cc(C(=O)O)ccc2C)c1	none
